The whole screen tested about 220,000 compounds, of which about 1,600 (0.73%) were called active.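 Rule for the calls: active = mean inhibition across duplicate retests at 20 µM reaching about 50% (limit read from the data); inactive = the rest, inconclusive results apart.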 This excerpt belongs to a sample that is enriched for actives.
Target: Runt-related transcription factor 1 (Homo sapiens) + Core-binding factor subunit beta (Homo sapiens) (UniProt Q01196+Q13951)
Test: disruptors of Runt domain/CBFb-SMMHC interaction – biochemical, FRET, Cerulean-Runt, Venus-CBFb-SMMHC, uHTS, primary screen (AID 1434);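 note: 0% = DMSO wells and 100% = wells with excess untagged CBFb-SMMHC; inhibitors lower the FRET ratio by blocking Runt binding to CBFb-SMMHC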
Details: Cerulean-Runt/Venus-CBFb-SMMHC FRET ratio 530/480, 1 h, at 20 µM, stronger effect = higher value

Runt-related transcription factor 1 (Homo sapiens) + Core-binding factor subunit beta (Homo sapiens), sequence (Q01196 whole entry, looked up, the tested form may be a part): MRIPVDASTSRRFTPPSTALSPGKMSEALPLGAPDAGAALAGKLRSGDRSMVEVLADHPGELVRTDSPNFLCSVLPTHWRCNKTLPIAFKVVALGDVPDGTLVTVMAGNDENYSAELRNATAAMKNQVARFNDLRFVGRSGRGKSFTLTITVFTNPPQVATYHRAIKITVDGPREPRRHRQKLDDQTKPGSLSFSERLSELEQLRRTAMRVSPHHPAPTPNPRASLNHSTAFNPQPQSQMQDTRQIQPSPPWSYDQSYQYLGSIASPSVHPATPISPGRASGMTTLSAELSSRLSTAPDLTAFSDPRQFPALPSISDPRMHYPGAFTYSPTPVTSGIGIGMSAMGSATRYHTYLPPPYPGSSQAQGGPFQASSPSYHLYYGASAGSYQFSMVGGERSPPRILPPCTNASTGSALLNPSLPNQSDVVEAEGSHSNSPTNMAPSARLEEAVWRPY
Runt-related transcription factor 1 (Homo sapiens) + Core-binding factor subunit beta (Homo sapiens), sequence (Q13951 whole entry, looked up, the tested form may be a part): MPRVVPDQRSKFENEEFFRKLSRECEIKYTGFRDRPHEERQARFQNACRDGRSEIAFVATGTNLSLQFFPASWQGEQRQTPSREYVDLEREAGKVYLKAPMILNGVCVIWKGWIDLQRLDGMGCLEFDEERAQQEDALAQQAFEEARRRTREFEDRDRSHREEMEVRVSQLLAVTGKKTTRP

Q: Which inhibition does the source give for `COc1cccc(C(=O)Nc2ccc(N3CCCC3)cc2)c1` here?
A: 5.7% (inactive)

Q: `CC(=O)Cc1nsc(NC(=O)c2ccc(Cl)cc2Cl)n1` was tested. Which inhibition did it give?
A: -0.9% (inactive)

Q: `CC(=O)Nc1cccc([N+](=O)[O-])c1` was tested. Which inhibition did it give?
A: 0.2% (inactive)

Q: What does the source list for `CC(C)(C)c1ccc(C(=O)NCCn2c(N)c(C#N)c3nc4ccccc4nc32)cc1`?
A: inhibition: 114% (active); inhibition (retest duplicate average): 128%

Q: Which inhibition does the source give for `COc1cc(C(=O)N[C@@H](C)C(=O)NCc2ccco2)cc(OC)c1OC` here?
A: -2.9% (inactive)

Q: For `O=c1[nH]c(=S)[nH]c2[nH]c(=S)[nH]c12`, which inhibition is on record?
A: 45.1% (inactive)

Q: `CC(=O)N1CCN(S(=O)(=O)c2cccc(C(=O)NC3CCC(C)CC3)c2)CC1` (configuration not stated) was tested. Which inhibition did it give?
A: 4.4% (inactive)

Q: How did the inhibition turn out when `Cc1ccc(S(=O)(=O)NCCc2nnc3ccc(SCc4cccnc4)nn23)cc1` was run?
A: -6.7% (inactive)

Q: `Cc1cc(C)c(C#N)c(N2CCC(C(N)=O)CC2)n1` was tested. Which inhibition did it give?
A: 3% (inactive)

Q: Which inhibition does the source give for `Nc1nc(CC(=O)CSc2ccc(Cl)cc2)nc(Nc2ccc(F)cc2)n1` here?
A: -7.5% (inactive)

Q: `CCCC(=O)N1c2ccccc2NC2=C(C(=O)CCC2)C1c1ccc(F)cc1` (configuration not stated) was tested. Which inhibition did it give?
A: -4.3% (inactive)

Q: How did the inhibition turn out when `CCN1CC=C2C(C#N)=C(N)C(C#N)(C#N)[C@H](c3ccoc3)[C@H]2C1` was run?
A: -20.7% (inactive)

Q: `COC(=O)Cc1c(C)c2ccc(OCC(=O)NCc3ccc4c(c3)OCO4)cc2oc1=O` was tested. Which inhibition did it give?
A: -5.4% (inactive)

Q: For `Cc1onc(-c2c(Cl)cccc2Cl)c1C(=O)NNC(=O)c1c(-c2c(Cl)cccc2Cl)noc1C`, which inhibition is on record?
A: -0.1% (inactive)

Q: `O=C(Oc1cccnc1)c1cc2ccccc2oc1=O` was tested. Which inhibition did it give?
A: -10.2% (inactive)

Q: `C=CCN(CC=C)C(=O)COC(=O)c1n[nH]c2ccccc12` was tested. Which inhibition did it give?
A: -3% (inactive)

Q: With `CCCN1CC=C2C(C#N)=C(N)C(C#N)(C#N)C(c3cc(OC)ccc3OC)C2C1` (configuration not stated) as the compound, how does the inhibition read?
A: 88.4% (active)

Q: And the inhibition (retest duplicate average)?
A: 77.5%

Q: With `Cc1c(CCOC(=O)c2cc([N+](=O)[O-])ccc2Cl)sc[n+]1CCCCS(=O)(=O)[O-]` as the compound, how does the inhibition read?
A: -0.3% (inactive)

Q: Which inhibition does the source give for `CCOC(=O)c1cc2c(=O)n3ccccc3nc2n(CC(C)C)c1=NC(=O)c1c(-c2c(F)cccc2Cl)noc1C` here?
A: 81% (active)

Q: And the inhibition (retest duplicate average)?
A: 58.3%

Q: Which inhibition does the source give for `CCCCCCCN=C(C)c1ccccc1O` here?
A: -0.5% (inactive)

Q: `Cc1ccccc1NC(=O)c1nn(-c2ccc(F)c(F)c2)ccc1=O` was tested. Which inhibition did it give?
A: 3.1% (inactive)

Q: How did the inhibition turn out when `COc1ccc(-n2cnc3cc(C(=O)NC4CCCC4)ccc32)cc1` was run?
A: 0.8% (inactive)

Q: What does the source list for `COC(=O)Cc1cc(=O)oc2c(C)c(O)ccc12`?
A: inhibition: 77.6% (active); inhibition (retest duplicate average): 71.5%

Q: How did the inhibition turn out when `Cc1cccc(NC(=S)NCc2ccc3[nH]c4c(c3c2)CCCC4)c1` was run?
A: -0.9% (inactive)

Q: For `COc1ccc2c(CC(=O)OCC(=O)NC(N)=O)coc2c1`, which inhibition is on record?
A: 2.1% (inactive)

Q: For `O=C(CSc1nc(O)c(Cc2ccccc2)c(=O)[nH]1)Nc1nc2c(s1)CCCC2`, which inhibition is on record?
A: 2.5% (inactive)

Q: How did the inhibition turn out when `COc1ccc(-c2cc(-c3ccc(N)cc3)nc(N)c2C#N)cc1OC` was run?
A: 52.8% (inactive)

Q: And the inhibition (retest duplicate average)?
A: 46.8%

Q: How did the inhibition turn out when `CCOC(=O)c1c(NC(=O)NC(C)(C)C)sc2c1CCN(C)C2` was run?
A: 10.7% (inactive)

Q: How did the inhibition turn out when `Cc1ccc2nc(COc3ccc(N(C)S(=O)(=O)c4ccccc4)cc3)cc(=O)n2c1` was run?
A: 7.6% (inactive)

Q: For `Cc1cc(NCc2ccco2)n2c(nc3ccccc32)c1C#N`, which inhibition is on record?
A: 86.1% (active)

Q: And the inhibition (retest duplicate average)?
A: 66%

Q: Which inhibition does the source give for `COc1ccc(OC)c2[nH]c(=O)c(CCNC(=O)C(=O)c3c[nH]c4ccccc34)cc12` here?
A: 0.3% (inactive)

Q: For `Cc1ccc(S(=O)(=O)Nc2ccc3ncccc3c2)cc1`, which inhibition is on record?
A: -1.3% (inactive)

Q: How did the inhibition turn out when `CCCc1cc(=O)[nH]c(SCc2cc(=O)oc3c(C)c(C)ccc23)n1` was run?
A: 1.9% (inactive)

Q: With `CCOC(=O)Cc1csc(SCc2cc(=O)oc3cc(O)ccc23)n1` as the compound, how does the inhibition read?
A: 121% (active)

Q: What about the inhibition (retest duplicate average) of the same compound?
A: 114%

Q: How did the inhibition turn out when `CCCCNC(=O)CCNC(=O)c1ccc(C(C)(C)C)cc1` was run?
A: -0.2% (inactive)

Q: Which results are given for `COCC(C)OC(=O)c1c(N)n(CCCN2CCOCC2)c2nc3ccccc3nc12` (configuration not stated)?
A: inhibition: 109% (active); inhibition (retest duplicate average): 129%

Q: How did the inhibition turn out when `O=C(CCCO)N/N=C/c1cc(Br)ccc1O` was run?
A: 14.5% (inactive)

Q: With `CC(C)(C)C(=O)Nc1c(Br)c(C2CC2)nn1-c1ccccc1` as the compound, how does the inhibition read?
A: 2.4% (inactive)

Q: How did the inhibition turn out when `C=CCSc1nc(N)cc(=O)[nH]1` was run?
A: 0.7% (inactive)

Q: How did the inhibition turn out when `CCCn1c(=NC(C)=O)c(C(=O)OCC)cc2c(=O)n3ccccc3nc21` was run?
A: 58.9% (active)

Q: And the inhibition (retest duplicate average)?
A: 115%

Q: For `COc1cc(COCC(O)CN2CCN(Cc3ccc4c(c3)OCO4)CC2)cc(OC)c1OC` (configuration not stated), which inhibition is on record?
A: 1.8% (inactive)

Q: How did the inhibition turn out when `CCOC(=O)CCc1c(C)c(C#N)c2[nH]c3ccccc3n2c1=O` was run?
A: -6.1% (inactive)

Q: For `COc1ccc(CCn2c(-c3ccco3)nc3nc4ccccc4nc32)cc1OC`, which inhibition is on record?
A: -7.1% (inactive)

Q: With `CN1CCNC(=O)C1CC(=O)NCCC1=CCCCC1` (configuration not stated) as the compound, how does the inhibition read?
A: -1.1% (inactive)

Q: Which inhibition does the source give for `Cc1ccc(S(=O)(=O)c2c(N)n(C)c3nc4ccccc4nc23)cc1` here?
A: 22% (inactive)

Q: Which inhibition does the source give for `CC(OC(=O)c1ccc(NS(=O)(=O)c2ccc3[nH]c(=O)[nH]c3c2)cc1)C(=O)Nc1cccc(Cl)c1Cl` (configuration not stated) here?
A: -5.6% (inactive)

Q: For `CCOC(=O)c1c(Cc2ccc(Cl)cc2)c[nH]c1C`, which inhibition is on record?
A: -2.1% (inactive)

Q: `Cc1cc2c(cc1C)[n+](C)cn2CC(O)COCC1CC=CCC1` (configuration not stated) was tested. Which inhibition did it give?
A: 7.6% (inactive)

Q: `COCCCNC(=S)NC(=O)c1ccc([N+](=O)[O-])cc1` was tested. Which inhibition did it give?
A: 4.6% (inactive)

Q: With `COc1ccc(/C=C2\SC(=S)N(CC(=O)NNC(=O)c3ccncc3)C2=O)cc1` as the compound, how does the inhibition read?
A: -217% (inactive)

Q: `CC(C)c1cc(NCc2ccccn2)n2c(nc3ccccc32)c1C#N` was tested. Which inhibition did it give?
A: 29.3% (inactive)

Q: Which inhibition does the source give for `CCc1ccc(NC(=O)CSc2nc3ccccc3c(=O)n2CCN2CCOCC2)cc1` here?
A: -3.7% (inactive)

Q: How did the inhibition turn out when `CSCCC(Nc1ccc(S(=O)(=O)N2CCOCC2)cc1[N+](=O)[O-])C(=O)OCC(=O)N(C(C)C)C(C)C` (configuration not stated) was run?
A: -4.8% (inactive)

Q: How did the inhibition turn out when `Cc1nc(C(=O)Nc2ccc(Cl)cc2)sc1C1(C)CC(c2ccccc2)=NO1` (configuration not stated) was run?
A: -2.6% (inactive)

Q: Which results are given for `COCCCNC(=S)NCCNc1nc2cc(C)c(C)cc2cc1C#N`?
A: inhibition: 88.8% (active); inhibition (retest duplicate average): 125%

Q: With `CCOc1ccc2cc(C#N)c(SCC(=O)OC)nc2c1` as the compound, how does the inhibition read?
A: -89.9% (inactive)

Q: With `COc1cc(C(=O)N2C(=O)c3cccc(N)c3C2=O)cc(OC)c1OC` as the compound, how does the inhibition read?
A: 87.1% (active)

Q: And the inhibition (retest duplicate average)?
A: 51.3%

Q: For `Cc1cc(C)c2c3c(sc2n1)C(c1ccccc1)C(C#N)=C(N)O3` (configuration not stated), which inhibition is on record?
A: 113% (active)

Q: And the inhibition (retest duplicate average)?
A: 141%

Q: `O=C(COC(=O)/C=C/c1cccc(Cl)c1)NCCc1ccccc1` was tested. Which inhibition did it give?
A: 0.9% (inactive)

Q: `COc1cccc2sc(Nc3nc(C)c(C(C)=O)s3)nc12` was tested. Which inhibition did it give?
A: 82.4% (active)

Q: And the inhibition (retest duplicate average)?
A: 96.3%

Q: With `CCn1c(=N)c(S(=O)(=O)c2ccc(F)cc2)cc2c(=O)n3ccccc3nc21` as the compound, how does the inhibition read?
A: -20.7% (inactive)

Q: `N#CC1=C(N)Oc2c(sc3ccccc23)C1c1ccco1` (configuration not stated) was tested. Which inhibition did it give?
A: 9.4% (inactive)

Q: For `Cc1ccnc(-n2sc3ccccc3c2=O)n1`, which inhibition is on record?
A: 54.6% (active)

Q: What about the inhibition (retest duplicate average) of the same compound?
A: 58.2%

Reference: PubChem BioAssay AID1434 (Sanford-Burnham Center for Chemical Genomics, 2008)
